Nrf2 ARE act – activates Nrf2 signaling | AREc32 ARE-luciferase reporter (MCF7-derived line), luminescence, 24 h | Potency, µM (titrated, usually from 46.1 µM), most hits filed as activators | hit rate 0.31% among 410,000; further: nearly all actives have a fitted effect of over 65% in size
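Nrf2 activation is followed as ARE-luciferase induction in the AREc32 line after one day of compound treatment; luminescence is read with Steady-Glo.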
A549 viability – counter-screen for Nrf2 inhibitors: cytotoxicity in A549 cells; A549 ARE-Fluc cells, CellTiter-Fluor viability, 18-24 h; Potency, µM (titrated, usually from 46 µM), most hits filed as inhibitors; hit rate 0.16% among 390,000
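Cytotoxicity counterscreen: CellTiter-Fluor fluorescence was measured in A549 ARE_Fluc cells after 18-24 h of compound exposure in a concentration series. The subsequent BugLite luminescent read reports ARE-luciferase activity.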
Rango-impB inh – prevents formation of the Rango-importin beta complex | Q14974 | Rango CFP/YFP FRET sensor + importin beta, 45 min | Potency, µM (titrated, usually from 92.2 µM) | hit rate 0.031% among 340,000; calls by dose curve; further: nearly all actives have a fitted effect of over 15% in size
Target sequence (Q14974 whole entry, looked up): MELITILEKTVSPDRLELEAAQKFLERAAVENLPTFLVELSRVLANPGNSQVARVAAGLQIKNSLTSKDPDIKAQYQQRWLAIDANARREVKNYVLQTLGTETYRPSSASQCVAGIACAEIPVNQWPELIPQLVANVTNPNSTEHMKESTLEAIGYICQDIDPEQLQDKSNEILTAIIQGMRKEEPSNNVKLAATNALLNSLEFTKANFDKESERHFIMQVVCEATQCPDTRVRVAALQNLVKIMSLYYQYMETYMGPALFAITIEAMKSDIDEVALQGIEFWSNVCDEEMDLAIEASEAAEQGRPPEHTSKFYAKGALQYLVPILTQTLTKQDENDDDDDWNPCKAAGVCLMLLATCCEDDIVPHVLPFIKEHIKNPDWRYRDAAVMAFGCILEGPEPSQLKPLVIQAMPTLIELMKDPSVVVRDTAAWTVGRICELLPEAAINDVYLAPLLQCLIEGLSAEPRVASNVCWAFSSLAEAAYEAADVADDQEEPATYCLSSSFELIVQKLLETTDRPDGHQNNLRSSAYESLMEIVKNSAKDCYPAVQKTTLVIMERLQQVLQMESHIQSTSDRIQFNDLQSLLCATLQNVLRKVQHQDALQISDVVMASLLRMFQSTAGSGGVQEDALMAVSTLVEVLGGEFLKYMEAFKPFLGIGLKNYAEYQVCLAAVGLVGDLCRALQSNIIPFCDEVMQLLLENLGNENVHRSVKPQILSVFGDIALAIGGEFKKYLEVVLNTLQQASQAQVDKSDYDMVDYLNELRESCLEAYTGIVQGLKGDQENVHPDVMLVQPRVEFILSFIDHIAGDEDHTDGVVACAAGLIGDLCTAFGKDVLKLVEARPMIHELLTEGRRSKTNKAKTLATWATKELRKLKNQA
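Inhibition scored from the CFP 486 nm/YFP 530 nm FRET ratio 45 min after adding 0.125 microM importin beta to 50 nM Rango biosensor preincubated 5 min with compound (room temperature, PBS with DTT, Tween-20, BSA). No-importin wells as positive control.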
Nrf2 inh – blocks Nrf2 signaling; A549 ARE-Fluc reporter, luciferase luminescence, 18-24 h; Potency, µM (top dose mostly 46 µM), usual class: inhibitors; hit rate 2.1% among 360,000; AID 504444; further: nearly all actives have a fitted effect of over 60% in size
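In this cell-based qHTS, ARE-driven firefly luciferase in A549 cells reports Nrf2 activity; the luminescent signal after BugLite lysis is the measured value, with a prior CellTiter-Fluor read for cell health.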
Rango dissoc inh – prevents RanGTP from dissociating the Rango-importin beta complex; Potency, µM (doses to about 46.1 µM); O95149+P62826; hit rate 0.071% among 340,000; Biochemical FRET Rango-importin beta, RanGTP-induced dissociation; calls by dose curve; further: nearly all actives have a fitted effect of over 45% in size
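Rango (0.1 uM)–importin beta (0.25 uM) complex; RanGTP-RCC1 trigger; 45 min RT; CFP/YFP FRET read.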
A number is an active result; 0 = inactive; ? = inconclusive; - = no result shown; [ ] = another dose, or the depositor's remark. Most compounds without a hit are left out; they make up all but 2.3% or so of the library. Unless noted, the call rests on the fitted dose curve; in most records, active means well fitted curve in the direction sought with a large enough effect; inconclusive means small, poorly fitted or top-dose-only effect, or another doubt; inactive means no such curve, though single readings can be large; an effect the other way counts as inactive or inconclusive.

SMILES | Nrf2 ARE act | A549 viability | Rango-impB inh | Nrf2 inh | Rango dissoc inh
CCCCn1c(N)c(N(CC(C)C)C(=O)CSc2nnc(C)n2-c2ccccc2)c(=O)[nH]c1=O | 0 | 0 | 0 | 0 | 0
CCN(CC)S(=O)(=O)c1ccc(NC(=O)Nc2cccc(C(F)(F)F)c2)cc1 | 0 | ? | 0 | 21µM | 0
CCOC(=O)N1CCN(C(=O)c2ccc(SC)cc2OC)CC1 | 0 | 0 | 0 | 11.6µM | 0
O=c1oc2ccccc2c(Nc2ccc(O)cc2)c1[N+](=O)[O-] | ? | 0 | 0 | 0 | 0
CC(=O)N1CCc2c(sc3c2c(=O)n(Cc2ccccc2)c(=O)n3Cc2ccccc2Cl)C1 | 0 | ? | - | 18µM | -
COc1cccc(-c2csc(N3CCN(C(=S)Nc4cccc(Cl)c4)CC3)n2)c1 | 0 | 0 | 0 | 18µM | 0
Cc1ccc(C)c(S(=O)(=O)NCC(c2ccco2)S(=O)(=O)c2ccc(F)cc2)c1 (centres undefined) | 0 | 0 | - | - | -
CC(=O)c1ccc(NC(=O)Nc2ccc3snnc3c2)cc1 | 0 | 0 | - | ? | -
CCOC(=O)N1CCN(C(=O)c2cc(COc3ccc4ncccc4c3)on2)CC1 | 0 | 0 | 0 | 18.4µM | 0
O=C(Nc1ccc([N+](=O)[O-])cc1NC(=O)c1ccccc1)c1ccccc1 | 0 | 0 | 0 | 0 | ?
CCC(C)NS(=O)(=O)c1ccc(S(=O)(=O)N(CC(=O)Nc2ccccc2)Cc2ccco2)cc1 (centres undefined) | 0 | 0 | 0 | 13µM | 0
Cc1onc(-c2c(F)cccc2Cl)c1C(=O)Nc1nccs1 | 0 | 0 | 0 | 0 | 0
Cc1ccc2onc(CNC(=O)Nc3cc(F)ccc3F)c2c1 | 0 | 0 | - | ? | -
CCOCN(C(=O)Cn1cnc2cc(C)c(C)cc21)c1c(C)cccc1CC | 0 | 0 | - | 0 | -
COc1ccc(NC(=O)Nc2nnc(N(C)C3CCCCC3)s2)c(OC)c1 | 0 | 0 | - | ? | -
Cc1ccccc1C(=O)/C(C#N)=N/Nc1c(C)n(C)n(-c2ccccc2)c1=O | 0 | 18µM | ? | 8.2µM | 0
O=C(CCc1nc2ccccc2c(=O)[nH]1)N1CCN(c2ccc(F)cc2)CC1 | 0 | 0 | ? | 16µM | 0
Cc1ccccc1-n1cnc2c(sc3nc(N4CCOCC4)c4c(c32)CCCC4)c1=O | 0 | 0 | 0 | 21µM | 0
O=C(/C=C/c1ccco1)Nc1nc(-c2ccccc2)cs1 | 0 | 0 | 0 | 0 | 0
O=C(CC(O)c1ccccc1)Nc1ccccn1 (centres undefined) | 0 | 0 | 0 | 0 | 0
CCOCCCn1c(=S)[nH]c2cc(C(=O)NC3CCCC(C)C3C)ccc2c1=O (centres undefined) | 0 | 0 | 0 | 0 | 0
Cc1ccc(-c2nnc3c(C(F)(F)F)nc4ccccc4n23)cc1 | 0 | ? | 0 | 23µM | 0
Cc1ccc(NC(=O)Cn2ccn(Cc3ccc(Cl)cc3)c(=O)c2=O)cc1C | 0 | 0 | - | 0 | -
Cc1ccc(-c2csc(N/N=C/c3ccco3)n2)cc1 | ? | 0 | 0 | 0 | 0
Cn1nc(CC(=O)NCc2ccc(C(F)(F)F)cc2)c2ccccc2c1=O | 0 | 0 | 0 | ? | 0
SMILES | Nrf2 ARE act | A549 viability | Rango-impB inh | Nrf2 inh | Rango dissoc inh
CCc1nc2c(OCc3ccc(Cl)cc3)cccn2c1N(C)C(=O)c1ccco1 | 0 | - | - | - | -
CN(C)c1nc(N)ncc1-c1ccc(Oc2ccccc2)cc1 | 0 | 0 | 0 | 0 | 0
CSc1cccc(NC(=O)C2CCN(S(=O)(=O)c3ccc4c(c3)NC(=O)CO4)CC2)c1 | 0 | 0 | 0 | 23µM | 0
COc1ccc(C(=O)C[n+]2cc(-c3ccc(OC)cc3)n3c2CCCC3)cc1 | 0 | 0 | ? | 8.2µM | 0
Cc1ccc(NC(CC(=O)c2ccccc2)c2ccc(F)cc2)cc1 (centres undefined) | 0 | 0 | 0 | ? | 0
Cc1ccc(NC(=O)CSC2=C(C#N)C(c3ccc4c(c3)OCO4)C3=C(CCCC3=O)N2)c(C)c1 (centres undefined) | 0 | - | 0 | 12µM | 0
CCc1ccc(NC(=O)CSc2nc3ccccc3c(=O)n2CCCN2CCC(C)CC2)cc1 | 0 | 0 | 0 | 0 | 0
CC(C)Cn1c(/C=N/Nc2nc3ccccc3[nH]2)nc2ccccc21 | 0 | 0 | 0 | 7.31µM | 0
CC(=O)Nc1cccc(S(=O)(=O)Nc2ccc(C)c(C)c2)c1 | - | 0 | - | ? | -
